# Reference: PubChem BioAssay AID588342 (National Center for Advancing Translational Sciences (NCATS), 2011)
# Out of some 360,000 compounds screened, about 25,000 (6.9%) were called active. Where a call stands in place of a potency, no number is given. Not shown: some 9% with an inconclusive outcome. Calls follow the shape of the dose curve; as a rule, active = well fitted inhibition curve with a large enough effect; inconclusive = small, poorly fitted or top-dose-only effect; inactive = flat fitted curve, though single readings scatter. Many of the other results were omitted from the sample, so actives are more common in it than they were.
# Target: Luciferin 4-monooxygenase (Photinus pyralis) (UniProt P08659)
# Sequence (P08659 whole entry, looked up): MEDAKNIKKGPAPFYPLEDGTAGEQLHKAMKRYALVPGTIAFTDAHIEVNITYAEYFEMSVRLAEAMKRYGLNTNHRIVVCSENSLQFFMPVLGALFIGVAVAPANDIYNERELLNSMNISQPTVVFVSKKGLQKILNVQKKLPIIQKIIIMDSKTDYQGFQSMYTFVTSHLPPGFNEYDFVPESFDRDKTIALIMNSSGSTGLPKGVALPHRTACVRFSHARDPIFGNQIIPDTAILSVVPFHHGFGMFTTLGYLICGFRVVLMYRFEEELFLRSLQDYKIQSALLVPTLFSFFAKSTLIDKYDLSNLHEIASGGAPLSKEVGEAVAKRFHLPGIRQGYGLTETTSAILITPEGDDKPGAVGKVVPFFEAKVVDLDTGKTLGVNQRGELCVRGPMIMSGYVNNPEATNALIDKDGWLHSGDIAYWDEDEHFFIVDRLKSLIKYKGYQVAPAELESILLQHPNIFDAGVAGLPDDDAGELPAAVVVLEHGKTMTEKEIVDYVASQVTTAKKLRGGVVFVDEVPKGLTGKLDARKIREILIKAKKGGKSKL
# Experiment: qHTS profiling assay for firefly luciferase inhibitor/activator using purifed enzyme and Km concentrations of substrates (counterscreen for miR-21 project); also: nearly all actives have a fitted effect of over 55% in size
# Details: purified FLuc, luminescence inhibition; series mostly up to 57.5 µM
# Method in brief: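 Biochemical qHTS of compounds, final roughly 60 µM downward over six points, against 10 nM purified firefly luciferase using Km concentrations of substrates (10 uM D-luciferin, 10 uM ATP) in Tris acetate pH 7.5 buffer; luminescence output.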
# Potency is read from the fitted curve at half-maximal effect.
row,Compound,Potency
1,Cc1cccc(NC(=O)c2cccc(S(=O)(=O)N3CCCC3)c2)n1,inactive
2,CS(=O)(=O)c1ccc2nc(NC(=O)c3ccc(Cl)nc3)sc2c1,21.3 µM (active)
3,Fc1cccc(Cc2noc(CN3CCN(c4cnccn4)CC3)n2)c1,inactive
4,CCc1ccc(Sc2cc(C(=O)NCCCOC(C)C)c3ccccc3n2)cc1,inactive
5,N#Cc1cccc(OC(=O)c2ccc3c(=O)n4c(nc3c2)CCC4)c1,inactive
6,COc1ccc(Cl)cc1NC(=O)c1cccc(N2C(=O)C3CC=CCC3C2=O)c1 (stereo not drawn),inactive
7,NC(=O)c1c(NC(=O)c2ccccc2)sc2c1CCCC2,0.675 µM (active)
8,CCOc1cccc2cc(-c3cn4c(n3)sc3cc(C)ccc34)c(=O)oc12,0.426 µM (active)
9,Fc1ccc(-n2ncc3c(Nc4ccc(Oc5ccccc5)cc4)ncnc32)cc1,inactive
10,Cc1cc2c(cc1C)C(c1cccc(OC(C)C)c1)CC(=O)N2 (stereo not drawn),inactive
11,COc1ccc(C(=O)NC(=S)NNC(=O)c2c(-c3ccccc3)noc2C)cc1,inactive
12,COC(=O)c1ccc(NCC(=O)c2ccccc2)cc1,1.51 µM (active)
13,O=C(CSc1nc2c(c(=O)[nH]1)CN(Cc1ccc3c(c1)OCO3)CC2)Nc1cc(F)ccc1F,inactive
14,COc1ccccc1C(=O)Oc1ccc(N2C(=O)CCC2=O)cc1,inactive
15,N#Cc1nc(Cc2cccc3ccccc23)oc1NCc1ccc2c(c1)OCO2,inactive
16,O=C(NNC(=S)Nc1ccc(Br)cc1Cl)c1ccco1,16.9 µM (active)
17,CC(C)(C)c1ccc(C(=O)Nc2ccc3c(c2)CCCN3C(=O)c2cccs2)cc1,inactive
18,O=C(Cn1[nH]c(=O)c2ccccc2c1=O)Nc1cccc(-c2nnc3n2CCCCC3)c1,inactive
19,COc1ccc(C)cc1-n1c(-c2ccc(C)cc2)cc2c1CC(C)(C)CC2=O,inactive
20,CCOC(=O)C1CCCN(C(=O)c2ccc(-n3ccc4ccccc43)s2)C1 (stereo not drawn),inactive
21,CCN(CC)c1ccc(C2C(C(N)=O)=C(C)Nc3nc(SCc4ccccc4)nn32)cc1 (stereo not drawn),inactive
22,COc1cc(NC(=O)c2noc3c2CSc2ccccc2-3)cc(OC)c1OC,inactive
23,COC(=O)[C@]1(S(=O)(=O)c2ccccc2)C[C@@H]2ON=C(c3ccc(OC)cc3)[C@@H]2C1,inactive

row,Compound,Potency
1,Cc1ccc(NC(=O)CSc2nc3c([nH]c4ccccc43)c(=O)n2-c2ccccc2)cc1Cl,inactive
2,Cc1cccc(NC(=O)N2CCC(CN3CCc4ccccc4C3)CC2)c1C,inactive
3,C/C=N/NC(=O)CCCC(=O)N/N=C/C,inactive
4,C=CCNc1scc(-c2ccccc2)[n+]1CC=C,inactive
5,Cc1ccc(C(=O)NNC(=O)c2cc3cc4ccccc4nc3s2)cc1,inactive
6,O=C(NCc1ccccn1)c1cc2ccccc2oc1=O,13.5 µM (active)
7,CC(=O)Nc1nc(N(C)C)nc(N(C)C)n1,26.9 µM (active)
8,CCn1cc(C(=O)NCc2ccccc2)c(=O)c2cc(S(=O)(=O)N3CCCCC3)ccc21,inactive
9,Cc1cnc(NC(=O)CSc2nnc(C)s2)s1,inactive
10,Cc1ccc(N2CC(C(=O)Nc3cc(Cl)ccc3-n3cncn3)CC2=O)cc1 (stereo not drawn),inactive
11,Cc1ccc2c(CN3CCN(S(=O)(=O)c4ccccc4C(F)(F)F)CC3)cc(=O)oc2c1,inactive
12,CCOC(=O)Cc1csc(NC(=O)Nc2ccccc2)n1,12 µM (active)
13,CS(=O)(=O)n1nc(-c2ccco2)nc1N,inactive
14,CCN(CC)S(=O)(=O)c1ccc(N2CCOCC2)c(NC(=O)C2COc3ccccc3O2)c1 (stereo not drawn),inactive
15,Cc1ccccc1CS(=O)(=O)CC1Nc2ccc(C(=O)NCc3ccc(Cl)cc3)cc2NC1=O (stereo not drawn),inactive
16,COC(=O)c1ccc(CSc2nc3cc(Cl)ccc3o2)cc1,inactive
17,CC(C)Nc1nnc(SC(C)C(=O)N(C)C2CCCCC2)s1 (stereo not drawn),inactive
18,CCC(C)(C)NC(=O)CN(Cc1cccs1)C(=O)CNS(=O)(=O)c1ccc(F)cc1,inactive
19,Cc1ccc(C(=O)OCC(=O)Nc2ccc(Cl)cn2)cc1S(=O)(=O)N1CCOCC1,inactive
20,O=C(OCC(=O)N1CCCC1)c1ccco1,inactive
21,CCN(C(=O)Cn1c(=O)nc(-c2ccccc2)c2cc(Cl)ccc21)c1cccc(C)c1,inactive
22,O=C(C1CCCN(S(=O)(=O)c2cccc3nonc23)C1)N1CCN(c2ccccc2F)CC1 (stereo not drawn),inactive
23,O=C(O)c1ccc2c(=O)n3c(nc2c1)/C(=C/c1ccc(Cl)c([N+](=O)[O-])c1)CC3,inactive

row,Compound,Potency
1,COc1ccc(OC)c(CN2CCN(C(=O)CNC(=O)c3cc(C)cc(C)c3)CC2)c1,inactive
2,O=C(COC(=O)c1c2c(nc3ccccc13)CCCC2)c1ccc(Br)s1,15.1 µM (active)
3,O=C(N/N=C/c1cc2c(cc1Br)OCO2)C1COc2ccccc2O1 (stereo not drawn),13.5 µM (active)
4,CCc1cccc(NC(=O)CN(C)S(=O)(=O)c2ccc3[nH]c4c(c3c2)CCCC4)c1,inactive
5,CCOc1ccc(CNC(=O)Cn2cc3c(n2)-c2c(oc(C(=O)N4CCCC4)c2C)CC3)cc1,inactive
6,COc1ccccc1-c1cc(C(F)(F)F)nc(S(=O)(=O)CCCC(=O)Nc2ccc(F)cc2F)n1,inactive
7,Cc1ccc(-c2cc(-c3coc4ccccc4c3=O)c3c(n2)-c2cc(Cl)ccc2OC3)cc1,inactive
8,COc1cccc(C(=O)NCCSc2ccc(Br)cc2)c1,inactive
9,CN(C(=O)CSc1nc2ccc(NC(=O)COc3ccccc3)cc2s1)c1ccccc1,inactive
10,O=C(NCc1ccco1)C1(c2ccc(Cl)cc2)CCCC1,inactive
11,CC(C(=O)NC1CCCCC1)N1C(=O)c2cccc3cccc1c23 (stereo not drawn),inactive
12,O=S(=O)(Nc1cccc(-n2cnnn2)c1)c1cnc(Cl)c(Cl)c1,inactive
13,Cc1ccc(OCC(=O)Nn2cnc3ccccc32)cc1,inactive
14,Cc1c(NC(=O)c2cccnc2)c(=O)n(-c2ccccc2)n1C,inactive
15,Cc1cc(/C=N/NC(=O)c2cccnc2)c(C)n1CC(C)C,7.57 µM (active)
16,Cc1cc(N2CCN(c3cccc(C(F)(F)F)c3)CC2)n2nc(-c3ccccc3)nc2n1,inactive
17,CCOC(=O)CN1C(C(=O)c2ccccc2)=C(OC(=O)C(C)(C)C)c2ccccc2S1(=O)=O,inactive
18,CCC(=O)OCCNc1nc(-c2ccccc2)nc2ccccc12,inactive
19,CCN(CC)C(=O)c1sc2nc(-c3ccccc3)ccc2c1N,5.36 µM (active)
20,O=C(N/N=C\c1ccc(Br)cc1)c1ccc(Cn2cccn2)o1,12 µM (active)
21,O=S(=O)(Nc1ccc2cn[nH]c2c1)c1ccccc1,inactive
22,O=C(Nc1ccc(S(=O)(=O)N2CCC(c3nc4ccccc4s3)CC2)cc1)c1ccccc1F,inactive
